# Measurements from PubChem BioAssay.
# Unmarked numbers belong to inactive results. Where a call stands in place of a potency, no number is given. For some assays here: Potency and affinity values are given separately. Activity calls are given as the source filed them. Unless noted, how the calls were made is not given here.
# Columns and labels:
# [1] = antimalarial activity against Dd2 strain (AID 2302;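 active means growth inhibition above 50% at the single 2 µM test dose, taken to imply half-maximal potency below 2 µM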); details: P. falciparum Dd2 in RBCs, LDH growth readout, 72 h; at 2 µM; active compounds read high
# [2] = human hepatoma cell viability loss – ATP luminescence, cytotoxicity control for P. falciparum antimalarial project, primary screen (AID 2303;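 active means inhibition above 50%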); details: HepG2 viability, 24-48 h, at 10 µM, active compounds read high
# [3] = target: L-lactate dehydrogenase (Plasmodium falciparum (isolate CDC / Honduras)) (UniProt Q27743); test: PfLDH activity inhibition – cell lysate, 3D7 strain, counter-screen for P. falciparum growth inhibition project (AID 2304); details: P. falciparum 3D7 crude extract, LDH APAD/NBT absorbance; at 2 µM; active compounds read high
# [4] = inhibition of 3D7 malaria parasite growth – strain 3D7 (AID 2306); details: P. falciparum 3D7 erythrocytic growth, LDH absorbance, 72 h; at 2 µM; active compounds read high
# [5] = target: Calcium-dependent protein kinase 1 (Plasmodium falciparum (isolate 3D7)) (UniProt P62344); test: PfCDPK1 kinase inhibitors, biochemical, TCAMS library (AID 1159585; cut-off not given, nearly all actives have IC50 up to about 0.98 µM;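 further: inhibitors leave more ATP so luminescence rises with inhibition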); details: recombinant PfCDPK1, Kinase-Glo ATP depletion luminescence
# [6] = target: Plasmodium falciparum protein kinase 6 (PK6, PF3D7_1337100) (UniProt Q8IDW1); test: PfPK6 kinase inhibitors, biochemical, TCAMS library (AID 1159586); details: recombinant PfPK6, Kinase-Glo ATP depletion luminescence
# [7] = target: Protein kinase 7 (PK7), Plasmodium falciparum 3D7 (PF3D7_0213400) (UniProt Q7YTF7); test: inhibition of Plasmodium PK7 catalytic activity – biochemical, TCAMS antimalarial set, Kinase-Glo luminescence (AID 1159587); details: recombinant PfPK7, Kinase-Glo ATP depletion luminescence
# [8] = target: Calcium-dependent protein kinase 4 (Plasmodium falciparum (isolate 3D7)) (UniProt Q8IBS5); test: PfCDPK4 kinase inhibitors, biochemical, TCAMS library (AID 1159588; cut-off not given, nearly all actives have IC50 up to about 0.91 µM); details: recombinant PfCDPK4, Kinase-Glo ATP depletion luminescence
# Calcium-dependent protein kinase 4 (Plasmodium falciparum (isolate 3D7)), sequence (Q8IBS5 whole entry, looked up): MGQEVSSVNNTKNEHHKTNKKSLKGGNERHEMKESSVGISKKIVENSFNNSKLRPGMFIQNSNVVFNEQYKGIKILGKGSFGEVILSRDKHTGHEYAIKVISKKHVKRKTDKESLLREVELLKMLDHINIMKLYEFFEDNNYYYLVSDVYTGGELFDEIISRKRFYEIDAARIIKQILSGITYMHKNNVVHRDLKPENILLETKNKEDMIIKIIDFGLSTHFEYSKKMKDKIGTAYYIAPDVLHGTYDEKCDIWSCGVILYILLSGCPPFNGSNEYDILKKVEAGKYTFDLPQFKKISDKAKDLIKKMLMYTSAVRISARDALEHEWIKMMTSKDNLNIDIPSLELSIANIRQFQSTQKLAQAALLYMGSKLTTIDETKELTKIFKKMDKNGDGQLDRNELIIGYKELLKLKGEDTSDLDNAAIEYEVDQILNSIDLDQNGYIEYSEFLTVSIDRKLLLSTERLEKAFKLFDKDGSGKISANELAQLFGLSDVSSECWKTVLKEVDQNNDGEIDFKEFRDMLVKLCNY
# Plasmodium falciparum protein kinase 6 (PK6, PF3D7_1337100), sequence (Q8IDW1 1-305): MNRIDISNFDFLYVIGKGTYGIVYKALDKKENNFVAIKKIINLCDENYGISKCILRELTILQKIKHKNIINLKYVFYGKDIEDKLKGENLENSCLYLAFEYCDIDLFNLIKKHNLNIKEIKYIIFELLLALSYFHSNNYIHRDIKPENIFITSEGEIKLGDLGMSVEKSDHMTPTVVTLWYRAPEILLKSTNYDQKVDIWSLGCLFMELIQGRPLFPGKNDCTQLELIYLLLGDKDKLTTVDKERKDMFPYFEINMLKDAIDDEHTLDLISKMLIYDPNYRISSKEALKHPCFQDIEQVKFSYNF
# Protein kinase 7 (PK7), Plasmodium falciparum 3D7 (PF3D7_0213400), sequence (Q7YTF7 1-343): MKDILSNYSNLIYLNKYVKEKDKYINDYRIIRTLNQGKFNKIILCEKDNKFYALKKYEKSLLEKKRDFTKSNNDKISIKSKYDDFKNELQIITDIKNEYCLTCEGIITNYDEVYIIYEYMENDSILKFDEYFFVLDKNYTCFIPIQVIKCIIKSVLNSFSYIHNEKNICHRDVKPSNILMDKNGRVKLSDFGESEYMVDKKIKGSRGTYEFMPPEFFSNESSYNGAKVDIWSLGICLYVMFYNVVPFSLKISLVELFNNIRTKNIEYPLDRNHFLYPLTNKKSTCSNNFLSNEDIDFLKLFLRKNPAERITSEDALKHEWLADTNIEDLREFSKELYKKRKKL
# Calcium-dependent protein kinase 1 (Plasmodium falciparum (isolate 3D7)), sequence (P62344 whole entry, looked up): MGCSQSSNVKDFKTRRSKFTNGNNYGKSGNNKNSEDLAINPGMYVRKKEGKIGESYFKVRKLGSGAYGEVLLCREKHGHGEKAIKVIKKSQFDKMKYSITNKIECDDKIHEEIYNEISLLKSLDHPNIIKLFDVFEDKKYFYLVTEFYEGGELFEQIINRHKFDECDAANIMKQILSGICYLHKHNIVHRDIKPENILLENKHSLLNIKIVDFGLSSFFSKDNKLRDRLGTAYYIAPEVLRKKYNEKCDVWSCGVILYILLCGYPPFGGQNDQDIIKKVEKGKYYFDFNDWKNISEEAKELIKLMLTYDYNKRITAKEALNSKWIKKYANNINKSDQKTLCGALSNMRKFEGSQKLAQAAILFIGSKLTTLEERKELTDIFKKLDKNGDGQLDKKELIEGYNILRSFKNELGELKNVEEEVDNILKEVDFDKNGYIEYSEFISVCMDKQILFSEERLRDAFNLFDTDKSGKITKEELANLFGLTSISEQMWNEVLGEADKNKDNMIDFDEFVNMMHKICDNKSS
# L-lactate dehydrogenase (Plasmodium falciparum (isolate CDC / Honduras)), sequence (Q27743 whole entry, looked up): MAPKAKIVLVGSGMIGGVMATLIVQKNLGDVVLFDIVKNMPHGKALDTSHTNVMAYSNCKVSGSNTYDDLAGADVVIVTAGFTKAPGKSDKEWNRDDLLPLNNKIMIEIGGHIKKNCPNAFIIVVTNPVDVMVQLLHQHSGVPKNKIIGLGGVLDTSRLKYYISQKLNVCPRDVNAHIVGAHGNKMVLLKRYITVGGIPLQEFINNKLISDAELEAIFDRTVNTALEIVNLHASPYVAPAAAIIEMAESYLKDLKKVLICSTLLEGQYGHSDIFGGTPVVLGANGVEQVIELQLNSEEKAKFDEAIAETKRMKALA
Structure (SMILES),growth inhibition [1],inhibition [2],inhibition [3] [%],growth inhibition [4],outcome [5],outcome [6],outcome [7],outcome [8]
NC(N)=NN=Cc1ccc2c(c1)Cc1ccccc1-2,81% (active),72% (active),-2,100% (active),inactive,inactive,inactive,inactive
CCN(CC)CCOc1cc2c(cc1Br)-c1cc(Br)c(OCCN(CC)CC)cc1C2=NO,98% (active),99% (active),-3,100% (active),inactive,inactive,inactive,inactive
CCCCN(CCCC)CCOc1cc2c(cc1OC)CCN2C(=O)/C=C/c1ccccc1Cl,31%,13%,0,87% (active),inactive,inactive,inactive,inactive
Cc1ccc(NC(=O)c2ccc3nccnc3c2)cc1OC1CCN(Cc2ccc(F)cc2)CC1,24%,16%,4,87% (active),inactive,inactive,inactive,inactive
COc1ccc2nccc(N3CCC(O)(CCNCc4ccc5c(n4)NC(=O)CO5)CC3)c2n1,24%,18%,-4,100% (active),inactive,inactive,inactive,inactive
COc1cc(NC(=O)CCCCCCCN2CCN(C)CC2)c2ncccc2c1,83% (active),2%,1,95% (active),inactive,inactive,inactive,inactive
OC(c1cc(C(F)(F)F)nc2c(F)cccc12)C1CCCCN1 (stereo not given),74% (active),-4%,-2,98% (active),inactive,inactive,inactive,inactive
Cc1ccc2nc3c(cc(C(=O)NCCc4ccccc4)c(=N)n3CCCOC(C)C)c(=O)n2c1,12%,15%,0,96% (active),inactive,inactive,inactive,inactive
CCC(C)NS(=O)(=O)c1ccc2nc(Nc3ccc(C)cc3)n([C@H](C)C(C)(C)C)c2c1 (stereo not given in full),98% (active),2%,0,98% (active),inactive,inactive,inactive,inactive
CN=C(NC)c1cccc(NC(=O)C=Cc2ccc(C=CC(=O)Nc3cccc(C(=NC)NC)c3)cc2)c1,99% (active),21%,2,98% (active),inactive,inactive,inactive,inactive
COc1ccc(-c2ccccc2CNc2nc(NCCc3ccc(O)cc3)nc(N3CCNCC3)n2)cc1,3%,48%,-3,86% (active),inactive,inactive,inactive,inactive
CCc1ccc(C2CCN(CCCCNC(=O)c3ccc(-c4ccc(Cl)cc4)cc3)CC2)c(O)c1,99% (active),48%,2,101% (active),inactive,inactive,inactive,inactive
COc1ccccc1CCC(C)(C)NC(=O)CC(CCc1ccccc1)Nc1ccc(C#N)c2ccccc12 (stereo not given),65% (active),6%,0,94% (active),inactive,inactive,inactive,inactive
Oc1ccc2[nH]c(-c3ccc(OC(F)(F)F)cc3)nc2c1CNC1CCCC1,97% (active),32%,0,99% (active),inactive,inactive,inactive,inactive
O=C(/C=C/c1ccc(Cl)c(Cl)c1)NCCCCCN1CCC(NC(=S)Nc2ccc(Cl)c(Cl)c2)CC1,65% (active),29%,2,99% (active),inactive,inactive,inactive,inactive
CC(C)OC(=O)c1ccc(NC(=O)N[C@@H](Cc2ccc(O)cc2)C(=O)NC2CCC(CCN3[C@@H]4CC[C@H]3c3ccccc34)CC2)cc1 (stereo not given in full),67% (active),3%,3,95% (active),inactive,inactive,inactive,inactive
COC(=O)c1cccc(NC(=O)NC2CCN(c3ccnc(Nc4cc(OC)c(OC)c(OC)c4)n3)C2)c1 (stereo not given),68% (active),7%,3,99% (active),inactive,inactive,inactive,inactive
CNC(=O)c1cnc(Nc2ccc3[nH]c(=O)[nH]c3c2)nc1Nc1cccc(OC(C)C)c1,94% (active),18%,-8,89% (active),inactive,inactive,inactive,inactive
CCCCCC(C)N=C(Nc1ccc(C#N)cc1O)Nc1ccccc1Br (stereo not given),95% (active),2%,-3,98% (active),inactive,inactive,inactive,inactive
O=C(Nc1ccsc1)Nc1cccc(-c2ccc(-c3nc4ccc(C(F)(F)F)cc4[nH]3)cc2)c1,36%,45%,-2,99% (active),inactive,inactive,inactive,inactive

Structure (SMILES),growth inhibition [1],inhibition [2],inhibition [3] [%],growth inhibition [4],outcome [5],outcome [6],outcome [7],outcome [8]
CCN(CC)CCN(Cc1ccc(-c2ccc(Cl)s2)cc1)C(=O)Cn1c(CCc2cccc(F)c2F)nc(=O)c2ccccc21,27%,24%,-4,96% (active),inactive,inactive,inactive,inactive
CN(CCO)Cc1ccc(-c2ccc(NS(=O)(=O)c3cccc4cccnc34)cc2)cc1,84% (active),28%,-1,99% (active),inactive,inactive,inactive,inactive
CC(C)c1nc2c(N)nc(N)nc2nc1N,-1%,64% (active),2,84% (active),inactive,inactive,inactive,inactive
CCCCN(C(=O)c1ccccc1C)c1nnc(-c2ccccc2C)s1,94% (active),10%,2,92% (active),inactive,inactive,inactive,inactive
Cc1ccc(Cn2ncc(NC3CCNCC3)c(Cl)c2=O)cc1NC(=O)Nc1ccc(-c2ccccc2)cc1,61% (active),18%,-2,99% (active),inactive,inactive,inactive,inactive
CCC[C@@H]([C@@H](CC(C)C)C(=O)N[C@@H](CCCCNC(=O)c1ccccn1)C(=O)Nc1nccs1)N(O)C=O,100% (active),-23%,-3,101% (active),inactive,inactive,inactive,inactive
O=C(c1ccc(Cl)c(Cl)c1)N1CCc2c([nH]c3ccccc23)C1CN1CCCC1 (stereo not given),16%,83% (active),2,94% (active),inactive,inactive,inactive,inactive
NC(N)=Nc1nc(-c2ccc(NC(=O)Nc3cccc(-c4csc(N=C(N)N)n4)c3)cc2)cs1,80% (active),-9%,3,94% (active),inactive,inactive,inactive,inactive
Cc1ccc(C(=O)Nc2cc(C(F)(F)F)cc(C(F)(F)F)c2)cc1[N+](=O)[O-],61% (active),17%,1,101% (active),inactive,inactive,inactive,inactive
CC(=O)N[C@H](C(=O)Nc1ccc(-c2ccc(-c3nc4ccc(C(F)(F)F)cc4[nH]3)s2)cc1)C(C)C,61% (active),42%,2,88% (active),inactive,inactive,inactive,inactive
Cc1ccc(C(=O)Nc2ccc(Nc3ccnc4cc(-c5ccccn5)ccc34)cc2O)cc1,100% (active),100% (active),2,100% (active),inactive,inactive,inactive,inactive
CCCC(C)Nc1nc(C)cc(NCCC(=O)Nc2ccccc2)n1 (stereo not given),11%,12%,-4,96% (active),inactive,inactive,inactive,inactive
CCOC(=O)C(NC(=O)c1ccc([N+](=O)[O-])o1)C(C)C (stereo not given),8%,-3%,0,87% (active),inactive,inactive,inactive,inactive
NC(=O)Nc1ccc2c(Nc3ccc(OCc4ccccc4)cc3)ncnc2c1,20%,-1%,3,84% (active),inactive,inactive,inactive,inactive
O=C(Cc1ccccc1)NC(c1ccc(Cl)cc1)c1ccc2cccnc2c1O (stereo not given),64% (active),50% (active),-2,93% (active),inactive,inactive,inactive,inactive
CC1(C)N=C(N)N=C(N)N1OCC1CCCCC1,97% (active),67% (active),4,94% (active),inactive,inactive,inactive,inactive
O=C(Nc1cccc2ccccc12)N1CCC(NS(=O)(=O)c2cccc(C(F)(F)F)c2)CC1,1%,-5%,-1,95% (active),inactive,inactive,inactive,inactive
CN(c1ccc(C(=O)N[C@@H](CCC(=O)O)C(=O)O)cc1)S(=O)(=O)c1ccc2nc(N)[nH]c(=O)c2c1,3%,16%,2,97% (active),inactive,inactive,inactive,inactive
COc1cc(C(=O)Nc2cccc(-c3cn4ccc(C)cc4n3)c2)cc(OC)c1OC,83% (active),-1%,1,97% (active),inactive,inactive,inactive,inactive
FC(F)(F)c1ccc2nc(-c3ccc(-c4cccc(CNCCc5ccncc5)c4)s3)[nH]c2c1,95% (active),20%,-6,100% (active),inactive,inactive,inactive,inactive
